Our source for the AC50 and outcome values is PubChem BioAssay (EPA / NIEHS).

The source made the active and inactive calls. How the source made its calls: active means hit-call score of the fitted dose curve at least 0.9, where 1 is the maximum; inactive means score below 0.9.

Assay [1] in a line: ATG_CMV_CIS: Attagene CIS-FACTORIAL HepG2 Assay for human CMV (Internal Marker) (AID 2282928).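 Further: endpoint acts as a background internal control marker rather than a target.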 As to conditions: HepG2 CMV promoter reporter, transcription factor profiling; actives raise or lower the signal. In a few lines:
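Endogenous transcription factor activity read in HepG2 via transfected cis-promoter reporter units. After 24 h dosing, reporter mRNA measured by RT-PCR/capillary electrophoresis; gain or loss of signal fit relative to DMSO.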

Assay [2] in a line: ATG_DR4_LXR_CIS: Attagene CIS-FACTORIAL HepG2 Assay for human Liver X Receptor (LXR), DR4 submotif (AID 2282929). Conditions: HepG2 Attagene DR4 cis-reporter, mRNA transcription; actives raise or lower the signal. In a few lines:
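Total RNA from 24 h-treated, MRTU-transfected HepG2 cells underwent reverse transcription, PCR, fluorescent primer extension and restriction digestion before capillary electrophoresis. Both increases and decreases in reporter signal were fitted against DMSO.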

Assay [3] in a line: ATG_AP_2_CIS: Attagene CIS-FACTORIAL HepG2 Assay for human Activator Protein 2 (AP-2) (AID 2282932). As to conditions: HepG2 AP-2 cis-reporter, Attagene transcription factor profiling; actives raise or lower the signal. In a few lines: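 HepG2 cells transiently transfected with cis-element reporter units and exposed for 24 h. Reporter mRNA measured by RT-PCR, FAM labelling, HpaI digestion and capillary electrophoresis. Changes in either direction fitted relative to DMSO.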

Assay [4] addresses Transcription factor E2F1 (Homo sapiens) (UniProt Q01094). As to the kind of experiment: ATG_E2F_CIS: Attagene CIS-FACTORIAL HepG2 Assay for human E2F Transcription Factor 1 (AID 2282935). Conditions: HepG2 Attagene cis-reporter, E2F reporter RNA transcripts; actives raise or lower the signal. The gist of the method: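 Endogenous E2F1 activity read through cis-promoter reporter units transfected into HepG2. After 24 h compound treatment, reporter mRNA measured by RT-PCR, HpaI digestion and capillary electrophoresis. Bidirectional fit versus DMSO.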

Assay [5] can be described thus: ATG_M_61_CIS: Attagene CIS-FACTORIAL HepG2 Assay for M61 Transcription Factor (Internal Marker) (AID 2282937). As to conditions: HepG2 Attagene CIS-FACTORIAL M61 internal marker reporter; actives raise or lower the signal. In a few lines: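 Transfect HepG2 with MRTUs; dose 24 h; isolate RNA; reverse-transcribe with DNase I treatment; PCR-amplify, FAM-label and cut with HpaI for 2 h at 37 C; resolve by CE. Bidirectional fitting against DMSO.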

Assay [6] can be described thus: ATG_EGR_CIS: Attagene CIS-FACTORIAL HepG2 Assay for human Early Growth Response 1 (EGR1) (AID 2282938). As to conditions: HepG2 Attagene CIS-FACTORIAL EGR reporter mRNA; actives raise or lower the signal. In a few lines: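 After a 24 h treatment of transiently transfected HepG2 cells, total RNA was reverse-transcribed and reporter sequences PCR-amplified, labelled and run on capillary electrophoresis. Reporters sit under cis-regulatory promoters sensing endogenous factors.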

Assay [7] is described as follows: ATG_Ets_CIS: Attagene CIS-FACTORIAL HepG2 Assay for human Erythroblast Transformation Specific (ETS) (AID 2282941). As to conditions: HepG2 ETS cis-reporter transcription, actives raise or lower the signal. In a few lines:
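Steps: transfect HepG2 with multiple reporter units; treat compound 24 h; isolate RNA, DNase-treat, reverse-transcribe; PCR-amplify, label with 6-FAM, digest with HpaI; separate by capillary electrophoresis. Activity fitted both directions versus DMSO.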

For assay [8], the target named is Hepatocyte nuclear factor 3-beta (Homo sapiens) (UniProt Q9Y261). As to the kind of experiment: ATG_FoxA2_CIS: Attagene CIS-FACTORIAL HepG2 Assay for human Forkhead box A2 (FOXA2) (AID 2282942). As to conditions: HepG2 cis-reporter transcription factor activity, 24 h; actives raise or lower the signal. In a few lines: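 24 h dosing of HepG2 bearing cis-reporter constructs; mRNA readout by RT-PCR/CE fluorescence; bidirectional fit, DMSO baseline.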
Sequence of Hepatocyte nuclear factor 3-beta (Homo sapiens) (Q9Y261 whole entry, looked up): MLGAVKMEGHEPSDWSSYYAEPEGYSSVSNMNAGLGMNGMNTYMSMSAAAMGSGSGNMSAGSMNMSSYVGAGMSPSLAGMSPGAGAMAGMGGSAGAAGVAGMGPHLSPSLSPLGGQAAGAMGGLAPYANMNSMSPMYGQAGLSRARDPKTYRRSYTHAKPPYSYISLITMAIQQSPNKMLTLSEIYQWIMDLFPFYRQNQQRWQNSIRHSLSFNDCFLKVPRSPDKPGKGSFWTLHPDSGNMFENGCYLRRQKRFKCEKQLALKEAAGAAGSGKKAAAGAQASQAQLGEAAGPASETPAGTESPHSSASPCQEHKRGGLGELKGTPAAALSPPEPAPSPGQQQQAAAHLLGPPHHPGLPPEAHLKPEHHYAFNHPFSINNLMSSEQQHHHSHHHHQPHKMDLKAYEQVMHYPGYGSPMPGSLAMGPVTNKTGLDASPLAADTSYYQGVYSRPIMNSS

Assay [9] in a line: ATG_FoxO_CIS: Attagene CIS-FACTORIAL HepG2 Assay for human Forkhead box O (FoxO) (AID 2282943). Conditions: HepG2 Attagene cis-reporter, FoxO element, mRNA; actives raise or lower the signal. In a few lines: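 Read-out: fluorescence of 6-FAM-labelled reporter cDNA fragments resolved by capillary electrophoresis. Transiently transfected HepG2 cells were dosed for 24 h; activity fitted in both directions relative to DMSO controls.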

Assay [10] is described as follows: ATG_GATA_CIS: Attagene CIS-FACTORIAL HepG2 Assay for human GATA Binding Protein (AID 2282944). As to conditions: HepG2 GATA cis-element reporter, Attagene multiplex mRNA; actives raise or lower the signal. In a few lines: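 DMSO serves as negative control and baseline for bidirectional fitting of reporter mRNA changes. HepG2 cells bearing transiently transfected cis-promoter reporters were exposed 24 h; transcripts detected via RT-PCR and capillary electrophoresis.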

Assay [11] in a line: ATG_ISRE_CIS: Attagene CIS-FACTORIAL HepG2 Assay for human Interferon Regulatory Factor 1 (IRF1) binding to an Interferon-Stimulated Response Element (ISRE) (AID 2282948). As to conditions: HepG2 ISRE cis-reporter (Attagene), mRNA transcription readout; actives raise or lower the signal. The gist of the method: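 Transfected HepG2 (multiple reporter transcription units, cis elements) dosed 24 h. RNA → oligo(dT) RT → PCR → 6-FAM primer extension → HpaI → CE. DMSO = negative control/baseline.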

Assay [12] in a line: ATG_M_32_CIS: Attagene CIS-FACTORIAL HepG2 Assay for M32 Transcription Factor (Internal Marker) (AID 2282949).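 Further: background control marker of the multiplexed CIS panel rather than a real target.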 Conditions: HepG2 Attagene cis-factorial M32 reporter, mRNA; actives raise or lower the signal. The gist of the method: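 Fluorescent capillary electrophoresis peaks of HpaI-digested, FAM-labelled RT-PCR reporter products give the signal. Source: transiently transfected human liver HepG2 cells, 24 h after chemical dosing; bidirectional fitting against DMSO.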

Assay [13] in a line: ATG_MRE_CIS: Attagene CIS-FACTORIAL HepG2 Assay for human Metal Responsive Element (MRE) (AID 2282954). As to conditions: HepG2 MRE cis-reporter transcription, Attagene multiplex; actives raise or lower the signal. The gist of the method:
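HepG2 cells transiently transfected with cis-element-driven reporter units; mRNA measured 24 h after dosing. Reporter transcripts quantified by RT-PCR, FAM labelling, HpaI digestion and capillary electrophoresis; bidirectional fit versus DMSO.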

The target of assay [14] is Paired box protein Pax-6 (Homo sapiens) (UniProt P26367). Nature of the assay: ATG_Pax6_CIS: Attagene CIS-FACTORIAL HepG2 Assay for human Paired Box 6 (PAX6) (AID 2282956). Conditions: HepG2 CIS-FACTORIAL PAX6 reporter transcription, RNA readout; actives raise or lower the signal. The gist of the method: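 Transient MRTU transfection of HepG2 → compound exposure 24 h → TriZol RNA, oligo(dT) RT → PCR, 6-FAM primer extension, HpaI cut → capillary electrophoresis; activity fitted both directions against DMSO.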
Sequence of Paired box protein Pax-6 (Homo sapiens) (P26367 whole entry, looked up): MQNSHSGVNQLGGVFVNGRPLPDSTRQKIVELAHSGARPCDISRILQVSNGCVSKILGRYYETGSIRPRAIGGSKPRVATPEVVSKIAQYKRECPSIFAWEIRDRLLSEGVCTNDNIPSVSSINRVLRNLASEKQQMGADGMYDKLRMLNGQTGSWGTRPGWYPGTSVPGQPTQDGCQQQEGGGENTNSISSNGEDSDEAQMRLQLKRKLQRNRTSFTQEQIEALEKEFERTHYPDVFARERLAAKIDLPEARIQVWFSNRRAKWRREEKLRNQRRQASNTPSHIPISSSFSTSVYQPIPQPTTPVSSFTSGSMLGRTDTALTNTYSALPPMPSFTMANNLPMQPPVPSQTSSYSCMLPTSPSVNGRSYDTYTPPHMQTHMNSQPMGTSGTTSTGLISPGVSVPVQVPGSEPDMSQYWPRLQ

Assay [15] is described as follows: ATG_PXRE_CIS: Attagene CIS-FACTORIAL HepG2 Assay for human Pregnane X Receptor Element (PXRE) (AID 2282957). As to conditions: HepG2 Attagene CIS-FACTORIAL PXRE reporter, mRNA; actives raise or lower the signal. In a few lines: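 Transiently transfected HepG2 cells were dosed and incubated for 24 h. RNA was then isolated, DNase-treated, reverse-transcribed and reporter sequences amplified. Labeled, HpaI-digested fragments were quantified by capillary electrophoresis against DMSO.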

Assay [16] can be described thus: ATG_Sox_CIS: Attagene CIS-FACTORIAL HepG2 Assay for human SRY-box transcription factor (SOX) (AID 2282960). Conditions: HepG2 Attagene cis-factorial SOX reporter, mRNA; actives raise or lower the signal. The gist of the method:
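HepG2, cis reporter units, 24 h exposure. Reporter mRNA: RT-PCR → FAM labelling → HpaI → CE fluorescence. Bidirectional fit vs DMSO.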

Assay [17] in a line: ATG_SREBP_CIS: Attagene CIS-FACTORIAL HepG2 Assay for human Sterol Regulatory Element Binding (SREBP) (AID 2282962). Conditions: HepG2 Attagene cis-factorial SREBP reporter, mRNA; actives raise or lower the signal. The gist of the method: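 Transfected HepG2 (cis-regulated reporter library, endogenous TFs) → compound 24 h → total RNA → oligo(dT) RT → reporter-specific PCR → FAM primer extension, HpaI cut → CE fluorescence. Fit bidirectional vs DMSO.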

The nature of assay [18]: ATG_TCF_b_cat_CIS: Attagene CIS-FACTORIAL HepG2 Assay for human T-Cell-Factor with beta-catenin (TCF/b-cat) (AID 2282965). As to conditions: HepG2 TCF/beta-catenin cis-reporter transcription, actives raise or lower the signal. The gist of the method:
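HepG2, transient MRTU transfection, cis-element-driven reporters (endogenous TFs). 24 h compound exposure. Readout: reporter mRNA by RT-PCR + 6-FAM primer extension, HpaI digest, capillary electrophoresis. Gain/loss fit vs DMSO baseline.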

A short description of assay [19]: ATG_TAL_CIS: Attagene CIS-FACTORIAL HepG2 Assay for human TAL Basal Promoter (AID 2282966).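 Further: background control endpoint measuring basal TAL promoter reporter mRNA not a specific factor.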 Conditions: HepG2 Attagene cis-factorial TAL promoter reporter; actives raise or lower the signal. In a few lines: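 Readout: reporter mRNA, fluorescence by CE. System: HepG2, transient multi-reporter transfection, endogenous TF activity. Exposure: 24 h. Analysis: bidirectional, DMSO-normalized; background control.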

The nature of assay [20]: ATG_TGFb_CIS: Attagene CIS-FACTORIAL HepG2 Assay for human Transforming Growth Factor (TGF) (AID 2282967). As to conditions: HepG2 Attagene CIS TGFb reporter, mRNA transcription; actives raise or lower the signal. In a few lines: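 Transcript-level reporter readout: HepG2 transfectants, 24 h exposure, RNA to cDNA, reporter-specific PCR, fluorescent primer extension, capillary sizing against ROX standards. Gain- or loss-of-signal relative to DMSO.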

Usually AC50 stands for the concentration giving half of the maximal activity seen.

Sequence of Transcription factor E2F1 (Homo sapiens) (Q01094 whole entry, looked up): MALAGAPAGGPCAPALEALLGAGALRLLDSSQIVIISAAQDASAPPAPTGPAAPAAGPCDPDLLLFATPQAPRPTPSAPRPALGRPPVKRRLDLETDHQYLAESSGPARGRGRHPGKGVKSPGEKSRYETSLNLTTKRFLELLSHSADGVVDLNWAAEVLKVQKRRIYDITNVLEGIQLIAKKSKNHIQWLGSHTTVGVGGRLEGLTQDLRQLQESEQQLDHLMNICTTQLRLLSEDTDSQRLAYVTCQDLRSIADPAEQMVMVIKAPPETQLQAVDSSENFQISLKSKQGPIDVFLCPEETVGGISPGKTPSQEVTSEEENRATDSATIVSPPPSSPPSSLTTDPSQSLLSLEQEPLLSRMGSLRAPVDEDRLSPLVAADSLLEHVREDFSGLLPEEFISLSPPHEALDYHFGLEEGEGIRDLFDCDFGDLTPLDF

Turning to `CCCCCCCCCCCCCCCC[N+](C)(C)C`, the AC50 in [1] is 48.9 µM (active); in [4], 24.2 µM (active); in assay [7], 100 µM (active); in assay [10] it was 26.6 µM (active); in [11], 27.4 µM (active); in assay [12] it was 25.5 µM (active). The AC50 in assay [13] was 25.5 µM (active); in assay [15], 20.3 µM (active); in assay [16], 100 µM (active); in assay [18] it was 5.71 µM (active); in assay [19], 138 µM (active). Also, the result in [2], in assay [3], in assay [5], in [6], in assay [8] and in [9] was inactive. Moreover, the result in assay [14], in assay [17] and in [20] was inactive.

For the compound `O=C(O)CCl`, the call in assay [1], in assay [2], in [3], in assay [4], in assay [5] and in [6] was inactive. For the same compound, the call in assay [7], in [8], in assay [9], in assay [10], in [11] and in assay [12] was inactive. The outcome in assay [13], in assay [14], in assay [15], in [16], in assay [17] and in assay [18] was inactive. Further, the compound was classed as inactive in [19] and in [20].

Take `O=C(O)C(Br)Br`: the outcome in assay [1], in [2], in assay [3], in assay [4], in [5] and in assay [6] was inactive. Besides, the result in [7], in assay [8], in [9], in [10], in [11] and in assay [12] was inactive. Besides, the compound was called inactive in assay [13], in assay [14], in assay [15], in assay [16], in [17] and in assay [18]. In addition, the compound was called inactive in assay [19] and in [20].
